Results as given in the supplement of paper PMC10849652.
About 8,800 targets were measured; listed, in parts, are those with a hit and a random draw of the rest. About 0.5% of all pairs of compound and target were hits.

Columns and labels:
Assay in all cases: log2 fold change, soluble protein after heating vs DMSO (PISA); higher = thermal stabilisation; K562 lysate, 10 uM; active = over 0.2 and 3.5 SD of the protein, either way, in both replicates (recomputed)
[1] = compound: Cc1cn(-c2cc(NC(=O)c3ccc(C)c(Nc4nccc(-c5cccnc5)n4)c3)cc(C(F)(F)F)c2)cn1 [nilotinib]
Summary of the method: (§1)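 Pellets of K562 cells were dounce-homogenised in PBS pH 7.4 with 1 mM MgCl2, and the crude extract was held at 1 mg/mL protein for a 30 min treatment with 10 μM compound. Aliquots were heated for 3 min over 48°C-58°C and pooled before NP-40 was added to 0.5% at 4°C. The supernatant from 21,000xg for 90 min was quantified by TMTpro 16plex LC-MS/MS with channel sums equalised. Values are reported from duplicates as log-two fold change in thermal stability relative to solvent controls.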

[2] = compound: Cc1nc(Nc2n[nH]c3c2CN(C(=O)N[C@H](CN(C)C)c2ccccc2)C3(C)C)c2sccc2n1
Summary of the method: as §1

[3] = compound: Cc1nc(Nc2ncc(C(=O)Nc3c(C)cccc3Cl)s2)cc(N2CCN(CCO)CC2)n1 [dasatinib]
Summary of the method: as §1

[4] = compound: Cc1ncc(-c2ccnc(Nc3ccc(S(C)(=O)=O)cc3)n2)n1C(C)C
Summary of the method: as §1

[5] = compound: Cn1cc(-c2ccc3c(c2)CCN3C(=O)Cc2cccc(C(F)(F)F)c2)c2c(N)ncnc21
Summary of the method: as §1

[6] = compound: Cn1cc(CNCC2CCN(c3ncc(C(=O)NO)cn3)CC2)c2ccccc21 [quisinostat]
Summary of the method: as §1

[7] = compound: Cn1cncc1[C@@](N)(c1ccc(Cl)cc1)c1ccc2c(c1)c(-c1cccc(Cl)c1)cc(=O)n2C [tipifarnib]
Summary of the method: as §1

[8] = compound: NC(=O)Nc1cc(-c2cccc(F)c2)sc1C(=O)N[C@H]1CCCNC1
Summary of the method: as §1

[9] = compound: NC(=O)c1cnc(N[C@@H]2CCCC[C@@H]2N)nc1Nc1cccc(-n2nccn2)c1
Summary of the method: as §1

[10] = compound: NC1(c2ccc(-c3nc4ccn5c(=O)[nH]nc5c4cc3-c3ccccc3)cc2)CCC1
Summary of the method: as §1

[11] = compound: NCC(=O)Nc1ccc(-n2nc(C(F)(F)F)cc2-c2ccc3c(ccc4ccccc43)c2)cc1
Summary of the method: as §1

[12] = compound: O=C(CCCCCCC(=O)Nc1ccccc1)NO [vorinostat]
Summary of the method: as §1

[13] = compound: O=C(O)c1ccc2c(c1)nc(Nc1cccc(Cl)c1)c1ccncc12 [silmitasertib]
Summary of the method: as §1

[14] = compound: O=C1NC(=O)C(c2cnc3ccccn23)=C1c1cn2c3c(cc(F)cc13)CN(C(=O)N1CCCCC1)CC2
Summary of the method: as §1

[15] = compound: c1cn2cc(-c3ccc4cn[nH]c4c3)nc(Nc3ccc(N4CCOCC4)cc3)c2n1 [entospletinib]
Summary of the method: as §1

Measured: log2 fold change

BCKDK (UniProt O14874)
active: [14] -0.271
inactive: [1] 0.008 | [2] 0.001 | [3] 0.023 | [4] -0.061 | [5] 0.058 | [6] 0.094 | [7] -0.058 | [8] -0.092 | [9] -0.029 | [10] 0.052 | [11] -0.01 | [12] 0.025 | [13] 0.052 | [15] -0.053

C2CD5 isoform 3 (UniProt Q86YS7)
Chain of UniProt Q86YS7 (Q86YS7 whole entry, looked up): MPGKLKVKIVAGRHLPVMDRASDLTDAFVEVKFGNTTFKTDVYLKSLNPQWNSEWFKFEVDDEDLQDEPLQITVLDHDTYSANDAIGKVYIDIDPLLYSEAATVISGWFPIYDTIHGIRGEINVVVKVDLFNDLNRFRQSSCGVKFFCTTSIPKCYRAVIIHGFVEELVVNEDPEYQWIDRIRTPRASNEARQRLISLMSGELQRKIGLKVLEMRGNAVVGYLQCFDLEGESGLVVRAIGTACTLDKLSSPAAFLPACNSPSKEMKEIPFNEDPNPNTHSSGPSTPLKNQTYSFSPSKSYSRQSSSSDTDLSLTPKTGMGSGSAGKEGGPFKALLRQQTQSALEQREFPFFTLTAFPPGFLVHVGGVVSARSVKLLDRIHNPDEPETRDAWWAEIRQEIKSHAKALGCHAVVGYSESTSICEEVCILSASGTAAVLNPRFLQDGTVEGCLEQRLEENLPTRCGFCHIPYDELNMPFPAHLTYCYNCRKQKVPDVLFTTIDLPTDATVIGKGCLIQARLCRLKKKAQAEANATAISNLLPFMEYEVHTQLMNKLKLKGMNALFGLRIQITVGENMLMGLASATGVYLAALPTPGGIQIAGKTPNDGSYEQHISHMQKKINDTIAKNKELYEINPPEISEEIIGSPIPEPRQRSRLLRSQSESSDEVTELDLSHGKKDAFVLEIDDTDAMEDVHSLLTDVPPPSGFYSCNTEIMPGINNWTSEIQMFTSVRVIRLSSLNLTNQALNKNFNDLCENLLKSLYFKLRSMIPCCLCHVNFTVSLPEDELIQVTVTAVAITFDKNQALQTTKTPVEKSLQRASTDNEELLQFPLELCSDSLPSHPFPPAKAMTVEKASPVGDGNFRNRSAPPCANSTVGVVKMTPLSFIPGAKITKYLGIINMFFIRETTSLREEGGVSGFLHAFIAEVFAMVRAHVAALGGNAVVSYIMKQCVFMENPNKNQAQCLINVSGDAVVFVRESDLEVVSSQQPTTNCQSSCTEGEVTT
inactive: [1] -0.036 | [2] 0.074 | [3] -0.053 | [4] 0.046 | [5] 0.01 | [6] 0.013 | [7] -0.053 | [8] 0.024 | [9] 0.01 | [10] -0.044 | [11] 0.01 | [12] 0.086 | [13] -0.059 | [14] 0.049 | [15] 0.009

ATRIP (UniProt Q8WXE1)
Chain of UniProt Q8WXE1 (Q8WXE1 whole entry, looked up): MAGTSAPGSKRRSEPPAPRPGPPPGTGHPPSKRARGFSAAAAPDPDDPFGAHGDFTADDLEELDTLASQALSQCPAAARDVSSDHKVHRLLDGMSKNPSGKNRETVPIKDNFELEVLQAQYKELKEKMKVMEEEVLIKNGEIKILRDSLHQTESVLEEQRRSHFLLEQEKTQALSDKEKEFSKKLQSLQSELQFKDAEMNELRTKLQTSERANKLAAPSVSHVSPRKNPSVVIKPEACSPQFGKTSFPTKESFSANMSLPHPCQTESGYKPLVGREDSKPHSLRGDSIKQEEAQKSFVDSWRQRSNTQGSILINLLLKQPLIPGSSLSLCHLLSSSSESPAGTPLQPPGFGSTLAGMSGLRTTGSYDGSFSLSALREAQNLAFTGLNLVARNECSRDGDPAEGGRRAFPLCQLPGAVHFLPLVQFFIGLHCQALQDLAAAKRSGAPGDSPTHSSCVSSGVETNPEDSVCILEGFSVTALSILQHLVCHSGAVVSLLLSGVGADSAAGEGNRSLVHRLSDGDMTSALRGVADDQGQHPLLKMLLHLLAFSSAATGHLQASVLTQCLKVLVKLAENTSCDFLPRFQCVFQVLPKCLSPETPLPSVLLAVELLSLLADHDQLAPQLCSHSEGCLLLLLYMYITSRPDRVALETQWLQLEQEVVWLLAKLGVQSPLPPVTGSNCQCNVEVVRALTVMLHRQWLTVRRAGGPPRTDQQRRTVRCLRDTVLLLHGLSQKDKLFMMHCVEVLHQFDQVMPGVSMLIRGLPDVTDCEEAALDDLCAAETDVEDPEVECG
inactive: [1] -0.014 | [2] -0.028 | [3] -0.059 | [4] 0.071 | [5] 0.045 | [6] -0.03 | [7] -0.049 | [8] -0.007 | [9] 0.01 | [10] 0.032 | [11] -0.088 | [12] -0.28 | [13] 0.229 | [14] 0.039 | [15] -0.009

BET1 (UniProt O15155)
Chain of UniProt O15155 (O15155 whole entry, looked up): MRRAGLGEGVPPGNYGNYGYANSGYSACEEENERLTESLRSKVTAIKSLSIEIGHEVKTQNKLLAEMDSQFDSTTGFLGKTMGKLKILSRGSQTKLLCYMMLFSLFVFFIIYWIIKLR
inactive: [1] 0.038 | [2] 0.052 | [3] -0.015 | [4] -0.011 | [5] 0 | [6] 0.023 | [7] -0.063 | [8] -0.005 | [9] -0.057 | [10] -0.005 | [11] 0.015 | [12] -0.042 | [13] -0.008 | [14] -0.01 | [15] 0.035

ATP2B4 (UniProt P23634)
Chain of UniProt P23634 (P23634 whole entry, looked up): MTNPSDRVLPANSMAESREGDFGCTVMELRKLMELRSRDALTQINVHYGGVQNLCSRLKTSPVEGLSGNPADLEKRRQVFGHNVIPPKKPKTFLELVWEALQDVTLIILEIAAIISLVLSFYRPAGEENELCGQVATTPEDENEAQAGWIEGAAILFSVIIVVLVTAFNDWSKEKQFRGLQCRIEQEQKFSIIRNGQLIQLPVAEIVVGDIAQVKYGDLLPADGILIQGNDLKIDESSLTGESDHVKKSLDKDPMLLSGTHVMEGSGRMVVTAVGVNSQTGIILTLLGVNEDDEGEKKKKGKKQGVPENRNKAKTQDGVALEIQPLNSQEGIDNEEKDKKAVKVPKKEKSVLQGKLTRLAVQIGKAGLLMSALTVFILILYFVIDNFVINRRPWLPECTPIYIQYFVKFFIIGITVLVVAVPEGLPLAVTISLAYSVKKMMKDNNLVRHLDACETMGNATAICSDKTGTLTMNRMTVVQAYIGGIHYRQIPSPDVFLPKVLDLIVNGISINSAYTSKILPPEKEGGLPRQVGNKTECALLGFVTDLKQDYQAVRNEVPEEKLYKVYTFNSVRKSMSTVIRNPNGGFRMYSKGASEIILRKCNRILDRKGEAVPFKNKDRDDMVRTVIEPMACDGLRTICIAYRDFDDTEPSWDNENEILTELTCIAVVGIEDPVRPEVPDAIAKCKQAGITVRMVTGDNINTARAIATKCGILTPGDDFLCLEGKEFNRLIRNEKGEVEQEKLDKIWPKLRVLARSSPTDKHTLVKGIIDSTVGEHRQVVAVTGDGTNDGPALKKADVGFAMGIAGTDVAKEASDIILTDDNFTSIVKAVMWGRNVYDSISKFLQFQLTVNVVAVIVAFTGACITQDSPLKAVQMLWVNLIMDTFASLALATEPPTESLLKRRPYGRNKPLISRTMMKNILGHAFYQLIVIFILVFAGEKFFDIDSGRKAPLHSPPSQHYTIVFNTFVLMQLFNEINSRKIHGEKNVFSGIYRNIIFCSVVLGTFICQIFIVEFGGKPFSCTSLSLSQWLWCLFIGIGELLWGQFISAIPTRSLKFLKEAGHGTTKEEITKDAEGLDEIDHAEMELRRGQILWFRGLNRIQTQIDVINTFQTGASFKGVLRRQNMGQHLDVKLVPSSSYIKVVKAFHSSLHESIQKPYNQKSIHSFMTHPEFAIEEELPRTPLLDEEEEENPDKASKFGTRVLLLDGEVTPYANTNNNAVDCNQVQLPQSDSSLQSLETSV
inactive: [1] -0.05 | [2] 0.098 | [3] -0.031 | [4] 0.003 | [5] 0.021 | [6] 0.164 | [7] -0.028 | [8] -0.019 | [9] 0.019 | [10] 0.008 | [11] -0.026 | [12] -0.042 | [13] -0.003 | [14] -0.079 | [15] -0.042

ATP13A1 (UniProt Q9HD20)
inactive: [1] 0.009 | [2] 0.004 | [3] 0.102 | [4] 0.003 | [5] 0.005 | [6] 0.001 | [7] -0.109 | [8] -0.044 | [9] 0.07 | [10] 0.065 | [11] -0.009 | [12] -0.094 | [13] 0.03 | [14] -0.02 | [15] -0.03

BTAF1 (UniProt O14981)
active: [12] -0.45
inactive: [1] -0.005 | [2] 0.018 | [3] -0.028 | [4] 0.007 | [5] 0.008 | [6] -0.015 | [7] -0.011 | [8] 0.033 | [9] 0.016 | [10] 0.004 | [11] 0.01 | [13] 0.003 | [14] -0.008 | [15] -0.031

CAMK1 (UniProt Q14012)
Chain of UniProt Q14012 (Q14012 whole entry, looked up): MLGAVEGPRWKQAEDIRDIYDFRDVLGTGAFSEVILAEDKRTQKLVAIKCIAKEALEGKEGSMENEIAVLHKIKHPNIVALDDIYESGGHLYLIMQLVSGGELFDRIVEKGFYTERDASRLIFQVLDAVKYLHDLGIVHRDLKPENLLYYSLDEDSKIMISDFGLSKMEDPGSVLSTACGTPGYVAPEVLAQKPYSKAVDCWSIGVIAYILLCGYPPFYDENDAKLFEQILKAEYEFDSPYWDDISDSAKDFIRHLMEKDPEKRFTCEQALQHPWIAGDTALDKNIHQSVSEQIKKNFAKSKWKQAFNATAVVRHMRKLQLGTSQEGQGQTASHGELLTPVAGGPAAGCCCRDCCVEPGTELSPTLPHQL
inactive: [1] -0.086 | [2] 0.04 | [3] 0.021 | [4] 0.064 | [5] 0.008 | [6] -0.12 | [7] -0.071 | [8] 0.194 | [9] 0.018 | [10] -0.023 | [11] -0.13 | [12] 0.027 | [13] -0.059 | [14] 0.062 | [15] 0.115

CHD1L (UniProt Q86WJ1)
inactive: [1] -0.01 | [2] -0.012 | [3] -0.024 | [4] 0 | [5] 0.024 | [6] -0.114 | [7] 0.032 | [8] 0.111 | [9] 0.028 | [10] -0.039 | [11] 0.01 | [13] 0.015 | [14] 0.164 | [15] 0.046
active: [12] -0.277

AURKAIP1 (UniProt Q9NWT8)
inactive: [1] -0.072 | [2] -0.019 | [3] 0 | [4] 0 | [5] -0.058 | [6] -0.02 | [7] -0.041 | [8] 0.055 | [9] 0.042 | [10] -0.071 | [11] 0.073 | [12] 0.08 | [13] -0.01 | [14] 0.071 | [15] -0.081

CCT6A (UniProt P40227)
inactive: [1] -0.003 | [2] -0.004 | [3] -0.001 | [4] -0.007 | [5] 0.001 | [6] 0.037 | [7] 0.014 | [8] -0.005 | [9] 0.003 | [10] 0.005 | [11] 0.004 | [12] 0.049 | [13] -0.005 | [14] 0.012 | [15] 0.024

BRD3 (UniProt Q15059)
inactive: [1] -0.069 | [2] 0.074 | [3] -0.011 | [4] 0.025 | [5] -0.018 | [6] 0.013 | [7] 0.013 | [8] 0.066 | [9] -0.024 | [10] -0.185 | [11] 0.052 | [12] -0.117 | [13] -0.146 | [14] 0.021 | [15] -0.018

CDK8 (UniProt P49336)
Chain of UniProt P49336 (P49336 whole entry, looked up): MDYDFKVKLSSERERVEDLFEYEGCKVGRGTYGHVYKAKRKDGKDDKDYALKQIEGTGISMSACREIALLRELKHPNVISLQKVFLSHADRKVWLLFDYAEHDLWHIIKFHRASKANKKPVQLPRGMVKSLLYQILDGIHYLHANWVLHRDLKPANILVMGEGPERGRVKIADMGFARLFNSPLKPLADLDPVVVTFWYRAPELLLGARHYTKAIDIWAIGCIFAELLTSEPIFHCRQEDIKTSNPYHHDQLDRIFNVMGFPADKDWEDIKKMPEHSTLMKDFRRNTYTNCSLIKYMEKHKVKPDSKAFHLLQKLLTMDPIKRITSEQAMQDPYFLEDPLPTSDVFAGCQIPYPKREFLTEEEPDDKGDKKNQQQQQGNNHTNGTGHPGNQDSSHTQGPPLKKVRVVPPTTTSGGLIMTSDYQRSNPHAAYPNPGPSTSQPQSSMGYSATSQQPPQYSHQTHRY
inactive: [1] -0.025 | [2] -0.037 | [3] -0.054 | [4] 0.119 | [5] -0.032 | [6] -0.05 | [7] -0.209 | [8] 0.018 | [9] -0.006 | [10] -0.033 | [11] -0.008 | [12] -0.057 | [13] 0.226 | [14] -0.053

CALM2 (UniProt P0DP24)
inactive: [1] -0.009 | [2] 0.014 | [3] -0.013 | [4] 0.022 | [5] -0.001 | [6] -0.178 | [7] 0.016 | [8] -0.053 | [9] -0.014 | [10] -0.06 | [11] 0.008 | [12] -0.027 | [13] 0.064 | [14] -0.121 | [15] -0.048

CDC42EP4 (UniProt Q9H3Q1)
inactive: [1] 0.061 | [2] -0.043 | [3] 0.039 | [4] -0.026 | [5] -0.028 | [6] -0.045 | [7] 0.006 | [8] -0.02 | [9] -0.025 | [10] 0.02 | [11] 0 | [12] 0.018 | [13] -0.074 | [14] 0.021 | [15] 0.051

C19orf54 (UniProt Q5BKX5)
inactive: [1] 0.012 | [2] -0.006 | [3] -0.037 | [4] -0.016 | [5] 0.006 | [6] 0.006 | [7] -0.007 | [8] 0.098 | [9] 0.016 | [10] 0.003 | [11] -0.052 | [13] -0.004 | [14] -0.006 | [15] 0.009
active: [12] -0.381

CAMKK1 isoform 2 (UniProt Q8N5S9)
inactive: [1] -0.013 | [2] 0.144 | [3] 0.05 | [4] 0.064 | [5] 0.189 | [6] -0.072 | [7] -0.064 | [8] 0.047 | [9] -0.002 | [10] 0.007 | [11] 0.006 | [12] -0.255 | [13] 0.072 | [14] -0.007 | [15] -0.078

ATG7 (UniProt O95352)
active: [12] -0.47
inactive: [1] 0.02 | [2] -0.03 | [3] -0.026 | [4] -0.032 | [5] 0.037 | [6] -0.039 | [7] 0.03 | [8] 0.058 | [9] 0.01 | [10] -0.02 | [11] 0.008 | [13] 0.005 | [14] -0.005 | [15] 0.001

CCNB2 (UniProt O95067)
Chain of UniProt O95067 (O95067 whole entry, looked up): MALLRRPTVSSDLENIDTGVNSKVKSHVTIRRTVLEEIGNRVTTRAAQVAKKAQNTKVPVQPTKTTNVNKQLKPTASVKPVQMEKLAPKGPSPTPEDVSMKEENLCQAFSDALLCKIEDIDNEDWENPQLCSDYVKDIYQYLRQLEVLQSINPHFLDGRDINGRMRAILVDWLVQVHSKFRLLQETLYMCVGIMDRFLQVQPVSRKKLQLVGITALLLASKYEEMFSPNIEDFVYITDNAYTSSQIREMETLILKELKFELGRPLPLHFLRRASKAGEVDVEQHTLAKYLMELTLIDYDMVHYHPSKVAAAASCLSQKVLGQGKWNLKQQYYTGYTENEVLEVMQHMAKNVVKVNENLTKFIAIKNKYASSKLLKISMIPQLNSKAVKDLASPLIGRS
inactive: [1] -0.053 | [2] 0.081 | [3] -0.016 | [5] -0.046 | [6] -0.081 | [7] -0.029 | [8] 0.012 | [9] -0.038 | [10] 0 | [11] 0.01 | [12] -0.115 | [13] -0.079 | [14] -0.08 | [15] 0.044
active: [4] 0.21

CASP9 (UniProt P55211)
active: [12] -0.342
inactive: [1] -0.004 | [2] 0.006 | [3] -0.055 | [4] -0.012 | [5] -0.013 | [6] -0.056 | [7] 0.005 | [8] 0.056 | [9] -0.011 | [10] 0.007 | [11] 0.011 | [13] -0.004 | [14] 0.019 | [15] -0.002

ATG4B (UniProt Q9Y4P1)
Chain of UniProt Q9Y4P1 (Q9Y4P1 whole entry, looked up): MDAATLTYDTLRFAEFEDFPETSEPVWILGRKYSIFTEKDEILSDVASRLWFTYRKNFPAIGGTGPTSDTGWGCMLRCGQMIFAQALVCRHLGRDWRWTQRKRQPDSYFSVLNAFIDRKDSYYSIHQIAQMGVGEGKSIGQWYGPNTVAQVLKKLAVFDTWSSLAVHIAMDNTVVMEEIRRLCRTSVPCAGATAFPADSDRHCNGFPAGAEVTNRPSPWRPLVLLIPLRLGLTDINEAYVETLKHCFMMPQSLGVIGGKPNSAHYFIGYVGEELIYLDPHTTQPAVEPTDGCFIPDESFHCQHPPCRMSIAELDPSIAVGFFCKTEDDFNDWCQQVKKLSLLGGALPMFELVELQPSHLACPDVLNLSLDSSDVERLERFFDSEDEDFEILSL
active: [12] -0.274
inactive: [1] 0.045 | [2] 0.001 | [3] -0.049 | [4] 0.008 | [5] 0.044 | [6] -0.055 | [7] -0.019 | [8] 0.024 | [9] -0.05 | [10] 0.005 | [11] -0.009 | [13] 0.043 | [14] -0.014 | [15] 0.021
